# Measured values published in the supplement of paper PMC10849652.
# About 7,900 targets were measured; listed, in parts, are those with a hit and a random draw of the rest. About 0.6% of all pairs of compound and target were hits. A number with no mark means an inactive call.
# Columns and labels:
# Experiment in all cases: log2 fold change, soluble protein after heating vs DMSO (PISA); higher = thermal stabilisation; K562 cells, 10 uM, 30 min; active = over 0.2 and 3.5 SD of the protein, either way, in both replicates (recomputed)
# [1] = compound: COC1=CC=C(C=C1)CN2C=CC3=C2C=C(C=C3)C(=O)NO
# How it was run: (§1)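 K562 cells at 2×10^6 cells/mL were exposed to 10 μM compound for 30 min, then aliquots were heated for 3 min across 48°C-58°C, pooled, and extracted in PBS containing 0.5% NP-40 at 4°C. The supernatant after 21,000xg for 90 min was taken as soluble protein and measured by TMTpro 16plex LC-MS/MS with channel sums equalised. Thermal stability is reported relative to control samples, with values from duplicates. Fold changes are given on a log2 scale.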
# filanesib = compound: CON(C)C(=O)N1N=C(c2cc(F)ccc2F)S[C@@]1(CCCN)c1ccccc1 [filanesib]
# How it was run: as §1
# zotarolimus = compound: CO[C@H]1C[C@@H]2CC[C@@H](C)[C@@](O)(O2)C(=O)C(=O)N2CCCC[C@H]2C(=O)O[C@H]([C@H](C)C[C@@H]2CC[C@H](n3cnnn3)[C@H](OC)C2)CC(=O)[C@H](C)/C=C(\C)[C@@H](O)[C@@H](OC)C(=O)[C@H](C)C[C@H](C)/C=C/C=C/C=C/1C [zotarolimus]
# How it was run: as §1
# idasanutlin = compound: COc1cc(C(=O)O)ccc1NC(=O)[C@@H]1N[C@@H](CC(C)(C)C)[C@](C#N)(c2ccc(Cl)cc2F)[C@H]1c1cccc(Cl)c1F [idasanutlin]
# How it was run: as §1
# alisertib = compound: COc1cc(Nc2ncc3c(n2)-c2ccc(Cl)cc2C(c2c(F)cccc2OC)=NC3)ccc1C(=O)O [alisertib]
# How it was run: as §1
# [2] = compound: COc1cc2nc(-c3cc(F)ccc3O)nc(N[C@@H]3CNC[C@H]3C(C)(C)O)c2cc1OC
# How it was run: as §1
# gefitinib = compound: COc1cc2ncnc(Nc3ccc(F)c(Cl)c3)c2cc1OCCCN1CCOCC1 [gefitinib]
# How it was run: as §1
# [3] = compound: COc1cccc2cc(-c3nc([C@H]4CC[C@H](C(=O)O)CC4)n4ncnc(N)c34)[nH]c12
# How it was run: as §1
# lapatinib = compound: CS(=O)(=O)CCNCc1ccc(-c2ccc3ncnc(Nc4ccc(OCc5cccc(F)c5)c(Cl)c4)c3c2)o1 [lapatinib]
# How it was run: as §1
# pictilisib = compound: CS(=O)(=O)N1CCN(Cc2cc3nc(-c4cccc5[nH]ncc45)nc(N4CCOCC4)c3s2)CC1 [pictilisib]
# How it was run: as §1
# Sequence of UniProt Q8TCG2 (Q8TCG2 whole entry, looked up): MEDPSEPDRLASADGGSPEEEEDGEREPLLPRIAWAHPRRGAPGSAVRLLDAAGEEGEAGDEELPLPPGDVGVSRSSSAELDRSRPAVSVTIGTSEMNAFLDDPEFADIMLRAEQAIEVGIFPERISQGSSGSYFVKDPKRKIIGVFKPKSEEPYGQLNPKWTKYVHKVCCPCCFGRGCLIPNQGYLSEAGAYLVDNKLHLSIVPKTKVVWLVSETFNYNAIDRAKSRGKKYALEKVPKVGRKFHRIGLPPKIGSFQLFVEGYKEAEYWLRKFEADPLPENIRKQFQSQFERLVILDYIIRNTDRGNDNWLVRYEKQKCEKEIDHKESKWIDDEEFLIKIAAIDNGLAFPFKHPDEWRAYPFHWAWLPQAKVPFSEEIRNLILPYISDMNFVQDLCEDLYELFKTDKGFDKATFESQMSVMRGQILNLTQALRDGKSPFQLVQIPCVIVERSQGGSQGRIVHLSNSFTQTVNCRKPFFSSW
# Sequence of UniProt O75400 (O75400 whole entry, looked up): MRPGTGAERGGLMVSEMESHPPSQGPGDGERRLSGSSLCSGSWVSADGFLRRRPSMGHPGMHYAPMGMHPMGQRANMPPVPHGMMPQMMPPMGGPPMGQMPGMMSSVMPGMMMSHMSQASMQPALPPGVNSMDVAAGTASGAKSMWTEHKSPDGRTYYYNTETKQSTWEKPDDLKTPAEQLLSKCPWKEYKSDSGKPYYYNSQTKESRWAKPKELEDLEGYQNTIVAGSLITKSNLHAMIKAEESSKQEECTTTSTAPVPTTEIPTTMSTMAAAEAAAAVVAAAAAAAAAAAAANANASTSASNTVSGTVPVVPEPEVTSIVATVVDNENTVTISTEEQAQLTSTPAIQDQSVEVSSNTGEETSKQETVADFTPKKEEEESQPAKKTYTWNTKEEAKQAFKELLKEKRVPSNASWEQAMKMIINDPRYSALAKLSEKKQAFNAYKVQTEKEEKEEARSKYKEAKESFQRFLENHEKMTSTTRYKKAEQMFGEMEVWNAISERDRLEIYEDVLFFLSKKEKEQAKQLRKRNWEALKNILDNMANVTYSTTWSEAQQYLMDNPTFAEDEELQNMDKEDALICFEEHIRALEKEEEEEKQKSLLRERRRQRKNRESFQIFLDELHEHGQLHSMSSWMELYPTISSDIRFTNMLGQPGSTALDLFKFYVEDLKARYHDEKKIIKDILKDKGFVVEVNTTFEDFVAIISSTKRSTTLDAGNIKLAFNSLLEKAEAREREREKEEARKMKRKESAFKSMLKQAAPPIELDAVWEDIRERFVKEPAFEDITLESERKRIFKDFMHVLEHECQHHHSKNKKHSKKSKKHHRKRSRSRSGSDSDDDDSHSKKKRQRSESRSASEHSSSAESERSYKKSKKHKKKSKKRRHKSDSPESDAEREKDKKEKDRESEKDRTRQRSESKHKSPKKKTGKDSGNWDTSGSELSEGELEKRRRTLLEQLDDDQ
# Sequence of UniProt Q96HA1 (Q96HA1 whole entry, looked up): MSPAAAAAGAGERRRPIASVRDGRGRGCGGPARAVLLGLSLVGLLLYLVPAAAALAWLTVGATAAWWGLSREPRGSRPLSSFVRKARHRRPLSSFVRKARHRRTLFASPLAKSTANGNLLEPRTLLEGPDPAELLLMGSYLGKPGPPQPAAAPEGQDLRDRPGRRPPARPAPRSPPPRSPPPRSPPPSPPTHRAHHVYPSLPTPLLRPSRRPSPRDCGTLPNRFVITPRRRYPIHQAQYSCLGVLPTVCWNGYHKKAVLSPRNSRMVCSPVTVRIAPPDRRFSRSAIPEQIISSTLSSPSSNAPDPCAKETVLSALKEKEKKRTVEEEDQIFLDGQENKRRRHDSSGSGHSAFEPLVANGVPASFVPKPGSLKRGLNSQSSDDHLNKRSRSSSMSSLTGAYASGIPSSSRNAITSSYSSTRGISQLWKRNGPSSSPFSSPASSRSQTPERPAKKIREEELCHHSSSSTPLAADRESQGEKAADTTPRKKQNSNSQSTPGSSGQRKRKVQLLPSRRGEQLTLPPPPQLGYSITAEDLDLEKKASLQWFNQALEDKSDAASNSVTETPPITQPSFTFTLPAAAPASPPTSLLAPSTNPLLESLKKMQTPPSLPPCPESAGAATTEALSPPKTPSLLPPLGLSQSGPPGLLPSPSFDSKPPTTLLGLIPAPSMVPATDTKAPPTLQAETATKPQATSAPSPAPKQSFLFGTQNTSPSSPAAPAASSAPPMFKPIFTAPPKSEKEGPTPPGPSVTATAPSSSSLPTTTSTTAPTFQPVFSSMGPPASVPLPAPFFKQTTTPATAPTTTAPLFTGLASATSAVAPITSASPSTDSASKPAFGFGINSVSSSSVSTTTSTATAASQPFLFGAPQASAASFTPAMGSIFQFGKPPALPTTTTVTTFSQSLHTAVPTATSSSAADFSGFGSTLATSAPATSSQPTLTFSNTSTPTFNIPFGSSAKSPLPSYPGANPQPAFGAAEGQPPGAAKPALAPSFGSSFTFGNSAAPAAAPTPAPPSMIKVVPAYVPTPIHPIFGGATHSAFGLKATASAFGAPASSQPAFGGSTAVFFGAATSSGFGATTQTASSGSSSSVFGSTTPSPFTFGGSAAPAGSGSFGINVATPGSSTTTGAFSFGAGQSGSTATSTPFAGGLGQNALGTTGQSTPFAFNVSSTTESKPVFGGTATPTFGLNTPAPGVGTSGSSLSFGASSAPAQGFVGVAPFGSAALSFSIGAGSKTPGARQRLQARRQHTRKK
# Sequence of UniProt Q6GMV3 (Q6GMV3 whole entry, looked up): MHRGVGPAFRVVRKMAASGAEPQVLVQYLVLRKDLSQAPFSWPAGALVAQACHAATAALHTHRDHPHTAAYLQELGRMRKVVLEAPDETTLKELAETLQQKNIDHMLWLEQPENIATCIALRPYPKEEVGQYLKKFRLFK
# Sequence of UniProt Q86TB9 (Q86TB9 whole entry, looked up): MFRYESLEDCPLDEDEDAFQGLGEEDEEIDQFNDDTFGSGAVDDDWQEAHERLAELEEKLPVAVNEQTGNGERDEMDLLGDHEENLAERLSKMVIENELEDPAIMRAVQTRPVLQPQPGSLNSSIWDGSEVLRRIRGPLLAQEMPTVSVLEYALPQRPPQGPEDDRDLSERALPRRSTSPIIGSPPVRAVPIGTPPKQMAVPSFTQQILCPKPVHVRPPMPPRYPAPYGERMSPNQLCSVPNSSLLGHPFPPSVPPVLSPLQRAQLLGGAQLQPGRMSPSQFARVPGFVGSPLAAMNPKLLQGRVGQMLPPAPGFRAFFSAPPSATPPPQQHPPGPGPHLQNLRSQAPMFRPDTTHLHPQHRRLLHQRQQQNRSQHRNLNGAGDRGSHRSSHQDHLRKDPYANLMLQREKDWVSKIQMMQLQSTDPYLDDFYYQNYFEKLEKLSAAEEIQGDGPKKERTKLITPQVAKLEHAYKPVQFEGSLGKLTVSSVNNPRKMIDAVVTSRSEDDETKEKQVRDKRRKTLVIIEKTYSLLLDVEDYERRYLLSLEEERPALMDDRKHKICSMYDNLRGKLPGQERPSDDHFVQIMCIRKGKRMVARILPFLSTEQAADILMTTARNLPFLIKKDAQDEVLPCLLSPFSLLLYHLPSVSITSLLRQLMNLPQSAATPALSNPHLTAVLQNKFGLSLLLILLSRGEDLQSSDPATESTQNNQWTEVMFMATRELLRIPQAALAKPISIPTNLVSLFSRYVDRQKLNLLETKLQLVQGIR
# Sequence of UniProt O00329 (O00329 whole entry, looked up): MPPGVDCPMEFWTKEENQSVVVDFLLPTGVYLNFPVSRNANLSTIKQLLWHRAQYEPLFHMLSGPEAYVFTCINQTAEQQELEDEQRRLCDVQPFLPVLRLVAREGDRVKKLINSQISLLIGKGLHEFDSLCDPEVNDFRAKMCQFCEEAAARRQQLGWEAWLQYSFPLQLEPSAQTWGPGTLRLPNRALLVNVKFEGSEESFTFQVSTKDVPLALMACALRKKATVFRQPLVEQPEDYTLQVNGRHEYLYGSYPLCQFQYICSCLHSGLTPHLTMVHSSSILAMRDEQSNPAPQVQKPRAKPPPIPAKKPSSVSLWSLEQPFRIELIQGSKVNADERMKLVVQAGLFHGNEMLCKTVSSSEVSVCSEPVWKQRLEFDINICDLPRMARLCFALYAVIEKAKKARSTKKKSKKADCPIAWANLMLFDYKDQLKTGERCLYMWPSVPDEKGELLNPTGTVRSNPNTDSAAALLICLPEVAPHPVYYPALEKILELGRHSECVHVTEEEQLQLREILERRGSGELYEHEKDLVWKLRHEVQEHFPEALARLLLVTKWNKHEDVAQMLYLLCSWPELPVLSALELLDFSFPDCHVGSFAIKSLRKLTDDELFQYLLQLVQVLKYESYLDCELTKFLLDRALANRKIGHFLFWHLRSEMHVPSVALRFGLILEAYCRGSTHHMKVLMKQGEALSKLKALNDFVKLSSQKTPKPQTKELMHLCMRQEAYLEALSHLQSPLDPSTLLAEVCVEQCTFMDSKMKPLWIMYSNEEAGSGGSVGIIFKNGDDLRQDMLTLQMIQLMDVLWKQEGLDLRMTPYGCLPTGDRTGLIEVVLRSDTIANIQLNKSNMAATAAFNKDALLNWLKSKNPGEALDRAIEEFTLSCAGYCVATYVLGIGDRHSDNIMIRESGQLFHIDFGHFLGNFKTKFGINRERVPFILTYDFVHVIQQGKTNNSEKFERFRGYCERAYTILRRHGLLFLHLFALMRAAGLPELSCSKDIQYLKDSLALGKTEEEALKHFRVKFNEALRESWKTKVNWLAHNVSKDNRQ
# Sequence of UniProt P62136 (P62136 whole entry, looked up): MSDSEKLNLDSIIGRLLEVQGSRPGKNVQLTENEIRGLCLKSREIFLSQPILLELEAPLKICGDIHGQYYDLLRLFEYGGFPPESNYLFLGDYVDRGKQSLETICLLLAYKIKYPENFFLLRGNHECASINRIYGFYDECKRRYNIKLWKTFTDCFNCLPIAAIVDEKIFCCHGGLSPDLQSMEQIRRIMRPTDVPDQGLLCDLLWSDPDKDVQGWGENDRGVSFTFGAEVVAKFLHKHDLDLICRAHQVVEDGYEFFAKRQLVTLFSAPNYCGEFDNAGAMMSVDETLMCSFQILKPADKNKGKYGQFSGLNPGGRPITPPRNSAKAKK
Target,log2 fold change [1],log2 fold change (filanesib),log2 fold change (zotarolimus),log2 fold change (idasanutlin),log2 fold change (alisertib),log2 fold change [2],log2 fold change (gefitinib),log2 fold change [3],log2 fold change (lapatinib),log2 fold change (pictilisib)
QKI (UniProt Q96PU8),-0.004,-0.004,-0.026,-0.032,-0.077,-0.079,0.019,0.011,-0.007,-0.032
PI4K2B (UniProt Q8TCG2),-0.035,-0.059,-0.014,-0.034,-0.059,,0.4,-0.054,,0.051
PBK (UniProt Q96KB5),-0.01,0.056,0.112,0.027,-0.032,0.014,0.084,-0.169,-0.001,0.086
POGLUT1 (UniProt Q8NBL1),-0.086,0.076,-0.004,0.114,-0.051,0.035,-0.046,-0.132,0.036,-0.099
POM121 (UniProt Q96HA1),-0.03,0.055,-0.018,0.146,,-0.027,-0.002,,-0.01,0.003
PEX13 (UniProt Q92968),0.028,-0.072,-0.129,-0.019,-0.037,-0.318 (active),-0.045,0.115,-0.013,0.009
PARP16 isoform 3 (UniProt Q8N5Y8),-0.029,-0.13,0.039,-0.056,-0.075,-0.097,0.011,-0.03,0.071,-0.008
PRPF40A (UniProt O75400),0.082,0.135,0.029,0.058,0.024,-0.091,0.042,-0.045,0.018,-0.027
PRKD3 (UniProt O94806),-0.062,-0.002,0.084,0.171,-0.039,,,0.149,,0.255
PDSS2 (UniProt Q86YH6),0.23,0.025,0.184,0.157,,-0.286,0.15,,0.162,-0.038
PDE12 (UniProt Q6L8Q7),0.359 (active),-0.052,0.044,-0.052,-0.051,0.014,-0.01,-0.003,-0.007,0.074
PEX11B (UniProt O96011),0.021,-0.038,-0.009,-0.076,-0.071,-0.063,-0.037,0.019,0.023,0.004
POLD3 (UniProt Q15054),0.002,-0.176,0.123,-0.029,0.002,-0.05,0.066,0.1,0.098,0.004
PPOX (UniProt P50336),0.324,-0.226,0.352,0.574 (active),0.033,-0.178,0.116,0.021,0.471,0.475
PMPCB (UniProt O75439),-0.046,0.036,0.047,-0.122,-0.078,0.046,0.006,0.008,-0.054,-0.012
PTRHD1 (UniProt Q6GMV3),-0.051,0.065,-0.008,0.042,-0.103,-0.025,0.085,0.068,-0.061,0.02
PIK3CD (UniProt O00329),-0.016,0.029,-0.098,0.105,,0.02,,,-0.018,
PIP4K2A (UniProt P48426),0.022,0.006,-0.002,-0.11,-0.018,0.379 (active),0.017,0.314,-0.054,0.132
PPP6R1 (UniProt Q9UPN7),-0.002,-0.072,-0.005,-0.032,-0.098,-0.055,0.012,0.014,0.016,0
PATL1 (UniProt Q86TB9),-0.015,-0.009,0.076,0.049,-0.035,-0.135,,0.069,0.05,-0.115
PLCL1 (UniProt Q15111),0.048,-0.036,0.09,0.062,-0.107,,0.118,0.229,,-0.073
PRKAB2 (UniProt O43741),0.038,-0.167,0.109,0.14,0.053,-0.074,0.004,0.057,0.131,0.111
POLR2G (UniProt P62487),0.039,-0.014,-0.046,-0.006,-0.054,0.127,0.001,0.106,-0.022,0.109
PPP1CA (UniProt P62136),0.263 (active),0.012,-0.032,0.016,0.024,0.015,0.032,0.023,0.001,0.013
PFDN1 (UniProt O60925),-0.048,-0.007,0.091,-0.024,-0.042,-0.125,-0.002,0.026,-0.047,0.014
PDE6D (UniProt O43924),-0.036,0.101,-0.179,-0.092,-0.031,,0.076,0.002,,0.078
PSMD12 (UniProt O00232),-0.015,0.047,0.013,-0.025,-0.096,-0.07,-0.018,-0.067,0.096,-0.059
PCBP2 isoform 3 (UniProt Q15366),0.138,-0.031,0.048,-0.064,0.012,-0.092,0.011,0.002,0.003,-0.013
